Source: PubChem
ssDAF-12 act = activates DAF-12 receptor from parasite S. stercoralis; HEK293 ssDAF-12/GRIP1 lit1-tk-luc reporter, luminescence; % of 3 µM dafachronic acid response; activation, % at 6.8 µM; actives 1% (n = 370,000); AID 652126;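 active means activation above the mean over all tested compounds plus 3 SD, cut at about 0.9% in these data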;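 further: 0% = DMSO-only wells and 100% = 3 µM delta7-dafachronic acid wells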
DAX1 inh-1 = inhibitors of DAX1 repression of SF-1 activated StAR promoter | inhibition, % at 6.8 µM | HEK293T StAR-luciferase reporter, SF-1/DAX-1 repression relief | actives 1.1% (n = 370,000) | AID 652010;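 active means inhibition above the mean over all tested compounds plus 3 SD, cut at about 3.6% in these data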;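 further: 0% = DAX-1 cells with DMSO and 100% = cells lacking DAX-1 with DMSO; higher inhibition means more luminescence from relief of DAX-1 repression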
hgDAF-12 ag = hgDAF-12 agonism, primary luciferase screen. HEK293 GAL4-hgDAF12 UAS-luciferase reporter, agonist luminescence; normalized to butyrate control. actives 1.8% (n = 370,000). activation, % at 6.8 µM. AID 687014;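 active means activation above a cutoff set at the mean of all screened compounds plus 3 SD, cut at about 10% in these data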;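 further: 0% = DMSO wells and 100% = sodium butyrate wells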
DAX1 inh-2 = inhibitors of human orphan nuclear receptor DAX1 (NR0B1). actives 0.99% (n = 340,000). inhibition, % at 6.75 µM. HEK293 Gal4-DAX1 luciferase reporter, luminescence. P51843;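 active means inhibition above the mean over all tested compounds plus 3 SD, cut at about 4.2% in these data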;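 further: 0% = DAX1-transfected cells with DMSO and 100% = empty-vector control cells with DMSO; inhibition shows as a rise in luminescence from relieved DAX1 repression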
Target sequence (P51843 207-470 limits assumed): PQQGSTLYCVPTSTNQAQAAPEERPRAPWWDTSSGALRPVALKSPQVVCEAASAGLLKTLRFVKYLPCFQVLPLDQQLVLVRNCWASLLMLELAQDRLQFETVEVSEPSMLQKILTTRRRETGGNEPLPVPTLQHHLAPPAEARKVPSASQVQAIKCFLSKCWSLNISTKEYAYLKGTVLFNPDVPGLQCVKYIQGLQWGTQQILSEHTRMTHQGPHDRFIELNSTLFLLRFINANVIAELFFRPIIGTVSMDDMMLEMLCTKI
hcDAF-12 act = activators of H. contortus DAF-12 nuclear receptor; HEK293 hcDAF-12 lit1-tk-luc reporter, luminescence; 0% DMSO, 100% Δ7-dafachronic acid; actives 1.4% (n = 370,000); activation, % at 6.8 µM;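 active means activation above the mean of all tested compounds plus 3 SD, cut at about 5.5% in these data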;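 further: 100% = response to 3 µM Δ7-dafachronic acid high control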
Active calls of the source: *; / = no result shown. The list is not random: actives were taken first. Their share in the collection is about 4.1%.

SMILES | ssDAF-12 act | DAX1 inh-1 | hgDAF-12 ag | DAX1 inh-2 | hcDAF-12 act
CCOc1cc(C2Nc3ccccc3C(=O)N2c2ccccc2)c(Br)cc1OCC(=O)O (stereo not drawn) | -1 | 1 | 2 | -1 | 1
Cc1ccc(-c2cc3c(nn2)-c2ccccc2C3=O)cc1 | 0 | 1 | 10 | -7 | 6.3*
C/C(=N\Nc1nc2ccccc2[nH]1)c1ccc(N2CCOCC2)cc1 | 0 | 3.9* | 8 | 0 | 3
CC(=O)Nc1sc2c(c1C(c1cccc(Cl)c1)N1CCN(CCO)CC1)CCCC2 (stereo not drawn) | -1 | 0 | -2 | 4.9* | -2
Cc1occc1C(=O)OCC(=O)Nc1ccc(F)cc1 | 0 | 0 | 11* | 1 | 4
C[C@H](NC(=O)c1cc2cc(Cl)ccc2n1C)C(=O)N1CCC(C(=O)O)CC1 | -1 | 0 | -4 | 1 | -1
O=C(NC1CCCCN(Cc2ccc(Cl)cc2)C1=O)c1c(F)cccc1F (stereo not drawn) | -1 | 0 | -1 | / | -2
CNC(=O)CSc1nc2sccc2c(=O)n1-c1ccccc1 | 0 | 0 | -1 | 4.6* | 0
CCOc1ccc(C(=O)NCCCCNC(=O)c2ccc(OCC)cc2)cc1 | -2 | 0 | 6 | 2 | 0
CC(NC(=O)Cc1ccccc1[N+](=O)[O-])c1ccccc1 (stereo not drawn) | 0 | 0 | 6 | / | 6.3*
O=C(NCC1CCN(C(=O)C(=O)c2cccs2)CC1)c1ccc2ccccc2c1 | -2 | -3 | 1 | / | -3
CCOP(=O)(OCC)C(NC(=O)c1ccc(OC)cc1)c1ccccc1 (stereo not drawn) | -2 | 1 | -2 | 4.3* | -1
CC(=O)Nc1cccc(-c2nnc(-c3ccccc3)o2)c1 | -1 | 0 | 12* | -1 | 0
Cc1ccc(NC(=O)COC(=O)CC2CC3CCC2C3)cc1S(=O)(=O)N1CCOCC1 (stereo not drawn) | -2 | 3.6* | -2 | 0 | 0
Cc1c(-c2nc(N)nc(Nc3ccccc3)n2)oc2ccccc12 | 0 | 2 | 11* | 2 | 3
COC(=O)CCCn1nc(NC(=O)COc2ccc(F)cc2)cc1C | -1 | 0 | -1 | -1 | 0
CSc1ccccc1C(=O)NCc1ccc(C)cc1 | -2 | 0 | 1 | 1 | 2
COc1ccccc1N1CCN(/N=C/c2cccc(O)c2)CC1 | 0 | 1 | 12* | 0 | 4
C#CCSc1nnc(-c2cccc3ccccc23)o1 | 1.7* | 0 | 9 | 0 | 5
O=C(CNCc1ccccc1Cl)Nc1ccc2c(c1)OCCO2 | -1 | 3 | 12* | 2 | 0
Cc1ccc(-c2nc3cccnc3s2)cc1NS(=O)(=O)c1cccs1 | 0 | 1 | 5 | 3 | 6.1*
C/C(CC(=O)Nc1ccc(Br)cc1)=N\NC(=O)c1cccc(O)c1 | -1 | 1 | 0 | 5.7* | 0
O=c1c(OC2OC(CO)C(O)C(O)C2OC2OC(CO)C(O)C(O)C2O)c(-c2ccc(O)cc2)oc2cc(O)cc(O)c12 (stereo not drawn) | -1 | 0 | -2 | 4.6* | 0
NC(=O)c1ccccc1NC(=O)CCn1c(=S)oc2ccccc21 | -1 | 0 | 3 | 1 | 1
NC(N)=N/N=C/c1ccccc1OC(F)F | -2 | 0 | -1 | -1 | 0
SMILES | ssDAF-12 act | DAX1 inh-1 | hgDAF-12 ag | DAX1 inh-2 | hcDAF-12 act
C#CCSc1nnc(-c2ccc([N+](=O)[O-])cc2)o1 | -1 | 2 | 12* | -1 | 0
CCCCN1C(=O)C(CC(=O)NCCN2CCOCC2)CC(C(=O)N(C(C)C)C(C)C)=C1C (stereo not drawn) | 0 | 0 | 3 | 0 | 1
COc1ccccc1CNC(=O)c1ccc(NC2=NC3CS(=O)(=O)CC3S2)cc1 (stereo not drawn) | -1 | 0 | 10* | 0 | 1
O=C(c1cnc(Cc2c[nH]c3ccccc23)c(I)c1)N1CCN(Cc2ccccc2)CC1 | -1 | -3 | -5 | / | -2
CCCc1c(C(=O)Nc2ccc(OC)cc2)cnn1-c1ccccc1 | 0 | 0 | 3 | 6.3* | 2
Cc1cc(Nc2cccc(C(F)(F)F)c2)cc(=O)n1-c1cccc(C(F)(F)F)c1 | -1 | -1 | 0 | / | -2
CCn1c(COc2ccc(C)cc2)nnc1SCC(=O)Nc1ccc(C(=O)OC)cc1 | -2 | -2 | 3 | / | 1
Cc1ccc(S(=O)(=O)N(C)c2ccc(C(=O)NCCc3ccccc3)cc2)cc1 | 0.9* | 2 | 6 | -1 | 1
Cn1nc(-c2ccc(Cl)cc2)c2cc(C(=O)N3CCN(c4ccccc4)CC3)sc21 | 0 | 0 | 2 | 0 | 5.7*
CCOc1ccc(C(=O)Nc2cc(C)ccn2)cc1 | 1 | 3.6* | 7 | -3 | 4
S=C(NCc1ccco1)Nc1ccc(Cl)cc1Cl | -1 | 0 | 6 | 0 | 0
O=C(CNC(=O)c1ccco1)Nc1cccc(Cl)c1 | 0 | 0 | 1 | 0 | 5.8*
Cc1ccc(S(=O)(=O)N2C[C@H]3n4c(=O)ccc(=O)n4C[C@H](OC(=O)NCc4ccccc4F)[C@@]3(O)C2)cc1 | -2 | -2 | -3 | -1 | -1
CN1C(=O)c2ccc(C(=O)NCc3ccco3)cc2C1=O | 0 | 0 | -1 | 0 | 1
CC(Sc1nnc(-c2ccccc2F)o1)C(=O)Nc1ccc(N2CCOCC2)cc1 (stereo not drawn) | -1 | 1 | 1 | -1 | 1
COc1ccc(-c2nnc(SCC(=O)Nc3ccccc3OC)o2)cc1 | 0 | 4.3* | 7 | 2 | 1
C[C@H]1CNCCN1c1ccc(N2CCS(=O)(=O)CC2)c(C#N)c1 | -1 | 1 | 3 | / | 3
O=C(O)CCC(=O)N1N=C(c2ccccc2)CC1c1ccc2c(c1)OCO2 (stereo not drawn) | 1 | 0 | 9 | 2 | 5.7*
CC(C)(C)NC(=O)c1ccccc1-c1nc2ccccc2s1 | 1.6* | -1 | 0 | 0 | 1
COC(=O)c1cccc(NC(=O)CSc2nnc(-c3ccco3)o2)c1 | -1 | 0 | 1 | -2 | 2
CC1C(=O)Nc2ccccc2N1C(=O)c1ccc(O)cc1 (stereo not drawn) | -1 | 0 | 1 | 1 | -3
CCOC(=O)c1sc(-c2ccc(F)cc2)cc1N | -2 | 3 | 9 | 0 | 0
CCOC(=O)c1nn(-c2ccc(Cl)cc2)cc1O | -1 | 2 | 7 | 8.9* | 2
O=C(CCS(=O)(=O)Cc1ccccc1)Nc1ncc([N+](=O)[O-])s1 | 1 | 4.0* | 0 | 0 | 1
COc1cc2c(c3c1c(=O)c1ccccc1n3C)C=CC(C)(C)O2 | -2 | -1 | 2 | / | -1
Cc1cc(C)n(-c2nc3ccccc3nc2Nc2ccc(CC(=O)O)cc2)n1 | -1 | -2 | 0 | 0 | 2
O=C(Cc1cccs1)NCCc1csc(-c2ccccc2)n1 | -1 | 0 | -1 | -1 | -2
O=C1c2ccccc2NC(c2cccc(Cl)c2)N1N=C1CCCCCC1 (stereo not drawn) | -1 | 2 | 7 | 4.9* | 2
CC1=C(C(=O)N(C)C)CC(CC(=O)NCCCN(C)C)C(=O)N1CCCN1CCCC1=O (stereo not drawn) | -1 | -1 | 0 | / | -2
